PubChem BioAssay (NCATS)
Values joined by “and” are separate entries in the source; they are usually repeats but may differ in a detail not shown here. Identical values can stand only once. Records with an inconclusive call do not appear. Active and inactive are the calls of the source. Unless noted, the call rests on the fitted dose curve; in most records, active means well fitted curve in the direction sought with a large enough effect; inconclusive means small, poorly fitted or top-dose-only effect, or another doubt; inactive means no such curve, though single readings can be large; an effect the other way counts as inactive or inconclusive.

Experiments:
[1] = NCATS anti-infectives library activity on the primary C. elegans qHTS viability assay (AID 1745855; calls by dose curve; further: potency means the concentration at half of the fitted maximal effect)
How it was run: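 GFP read-out by 488 nm laser cytometry at day 0, 3 and 7, gated on object perimeter, area and peak intensity, scored viability of PE254-GFP-FLuc worms exposed to compound in S medium with bacterial capsules at 21 °C.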

[2] = qHTS profiling of the MIPE4 collection as inhibitors of Plasmodium falciparum (HB3) proliferation (AID 743347; call rule not given here;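 further: plate controls were DMSO vehicle wells for no effect and artemisinin wells for full effect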); settings: P. falciparum HB3 in erythrocytes, SYBR Green DNA, 72 h; at 28.5 µM (top of the series)
How it was run: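 Parasite DNA was quantified by SYBR Green I fluorescence (ex 485, em 535 nm) after overnight lysis in saponin/Triton buffer at room temperature. Cultures at 0.3% parasitemia and 2.5% hematocrit were first exposed to compound for 72 h at 37 C; signals were normalised to artemisinin (0.29 uM) and vehicle wells.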

[3] = biological target: Bile acid receptor (Homo sapiens) (UniProt Q96RI1); experiment: qHTS assay for small molecule antagonists of farnesoid X receptor signaling (AID 588526; calls by dose curve; further: on the % scale 0 is the no-effect control and ±100 the full control effect)
Sequence of Bile acid receptor (Homo sapiens) (Q96RI1 whole entry, looked up): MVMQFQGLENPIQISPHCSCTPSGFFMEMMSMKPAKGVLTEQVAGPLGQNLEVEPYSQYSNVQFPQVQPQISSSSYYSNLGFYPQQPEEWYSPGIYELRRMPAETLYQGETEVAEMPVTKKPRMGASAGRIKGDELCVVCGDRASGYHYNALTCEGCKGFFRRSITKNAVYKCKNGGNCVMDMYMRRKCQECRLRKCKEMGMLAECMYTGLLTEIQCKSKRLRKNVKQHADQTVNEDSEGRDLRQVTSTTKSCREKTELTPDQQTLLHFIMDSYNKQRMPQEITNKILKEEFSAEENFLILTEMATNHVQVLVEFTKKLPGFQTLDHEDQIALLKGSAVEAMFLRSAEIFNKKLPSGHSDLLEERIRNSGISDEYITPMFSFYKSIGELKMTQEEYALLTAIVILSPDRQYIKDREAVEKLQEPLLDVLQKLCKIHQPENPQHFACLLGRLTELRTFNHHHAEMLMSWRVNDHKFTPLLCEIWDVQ
How it was run: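 Beta-lactamase reporter antagonist mode: HEK293T FXR-UAS-bla cells, titrated compound, CDCA stimulation, 16 h 37 C, CCF4 dye 2 h RT. Data normalized to CDCA 50 uM and DMSO; Hill-fit IC50.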

[4] = biological target: Glucocorticoid receptor (Homo sapiens) (UniProt P04150); experiment: qHTS assay for small molecule agonists of glucocorticoid receptor signaling (AID 588532; active means well fitted curve in the direction sought with a large enough effect in the signal ratio, with a control signal flat; the % refers to the signal ratio;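 further: 100% = dexamethasone at 0.1 µM and 0% = DMSO only wells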); settings: HeLa MMTV-bla, beta-lactamase ratio, agonist, 18 h; stronger effect = higher value; percent of dexamethasone control, DMSO zero
Sequence of Glucocorticoid receptor (Homo sapiens) (P04150 whole entry, looked up): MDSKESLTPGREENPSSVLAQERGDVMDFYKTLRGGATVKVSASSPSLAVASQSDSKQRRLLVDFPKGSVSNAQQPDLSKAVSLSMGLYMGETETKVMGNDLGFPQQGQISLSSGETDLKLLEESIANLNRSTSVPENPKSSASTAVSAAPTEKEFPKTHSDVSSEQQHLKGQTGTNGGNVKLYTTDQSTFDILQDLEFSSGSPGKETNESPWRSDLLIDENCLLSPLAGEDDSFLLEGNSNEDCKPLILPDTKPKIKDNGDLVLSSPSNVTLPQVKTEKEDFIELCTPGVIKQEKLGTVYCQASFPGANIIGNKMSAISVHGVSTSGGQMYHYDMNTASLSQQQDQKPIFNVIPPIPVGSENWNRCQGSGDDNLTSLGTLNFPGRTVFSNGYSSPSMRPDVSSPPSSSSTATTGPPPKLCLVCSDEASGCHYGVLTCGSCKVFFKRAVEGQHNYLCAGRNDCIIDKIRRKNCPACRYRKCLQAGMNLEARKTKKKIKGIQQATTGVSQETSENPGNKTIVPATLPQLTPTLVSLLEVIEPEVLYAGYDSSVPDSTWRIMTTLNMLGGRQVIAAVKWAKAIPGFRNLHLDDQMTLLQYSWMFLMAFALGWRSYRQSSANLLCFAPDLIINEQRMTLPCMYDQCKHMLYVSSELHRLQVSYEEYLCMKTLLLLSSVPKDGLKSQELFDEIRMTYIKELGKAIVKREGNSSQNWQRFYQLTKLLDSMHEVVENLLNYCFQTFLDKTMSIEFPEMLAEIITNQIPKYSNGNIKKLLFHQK
How it was run: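 Agonist-mode qHTS: GRE-driven beta-lactamase in HeLa cells exposed 18 h to titrated compounds (up to 92 uM), then CCF4 ratio read after 2 h at RT; Hill-fitted EC50, efficacy relative to 0.1 uM dexamethasone.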

[5] = qHTS assay for small molecule activators of the nuclear factor-kappa B (NF-kB) signaling pathway (AID 651749; active means well fitted activation curve with a large enough effect in the signal ratio; the % refers to the signal ratio; further: % of control where 0% means no effect); settings: NF-kB-bla ME-180 cells, beta-lactamase FRET ratio, 16 h; stronger effect = higher value
How it was run: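 Activation measured after 16 hr compound treatment at 37C, 5% CO2, of 2,000 ME-180 cells/well stably expressing an NF-kB response element–driven beta-lactamase reporter, via FRET-disruption fluorescence.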

[6] = qHTS assay for small molecule agonists of the antioxidant response element (ARE) signaling pathway measured by Nrf2-dependant transcriptional activity (AID 720636; active means well fitted curve in the direction sought with a large enough effect in the repeat runs; an effect the other way counts as inactive or inconclusive;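 further: HepG2 cells with an ARE-driven luciferase reporter; % of control where 0% means no effect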)
How it was run: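 Attachment 6 hr at 37 C, then compound versus DMSO vehicle for 16 hr in ARE-luc HepG2 cells (1% dialyzed FBS); luminescence recorded 30 min after ONE-Glo addition at room temperature.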

[7] = biological target: Luciferin 4-monooxygenase (Photinus pyralis) (UniProt P08659); experiment: Biochemical firefly luciferase enzyme assay for NPC (AID 624030);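 further: purified P. pyralis luciferase at 10 nM with luciferin and ATP substrate; 0% = DMSO and -100% = full luciferase inhibition by PTC124 control; nearly all actives have a fitted effect of over 70% in size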
Sequence of Luciferin 4-monooxygenase (Photinus pyralis) (P08659 whole entry, looked up): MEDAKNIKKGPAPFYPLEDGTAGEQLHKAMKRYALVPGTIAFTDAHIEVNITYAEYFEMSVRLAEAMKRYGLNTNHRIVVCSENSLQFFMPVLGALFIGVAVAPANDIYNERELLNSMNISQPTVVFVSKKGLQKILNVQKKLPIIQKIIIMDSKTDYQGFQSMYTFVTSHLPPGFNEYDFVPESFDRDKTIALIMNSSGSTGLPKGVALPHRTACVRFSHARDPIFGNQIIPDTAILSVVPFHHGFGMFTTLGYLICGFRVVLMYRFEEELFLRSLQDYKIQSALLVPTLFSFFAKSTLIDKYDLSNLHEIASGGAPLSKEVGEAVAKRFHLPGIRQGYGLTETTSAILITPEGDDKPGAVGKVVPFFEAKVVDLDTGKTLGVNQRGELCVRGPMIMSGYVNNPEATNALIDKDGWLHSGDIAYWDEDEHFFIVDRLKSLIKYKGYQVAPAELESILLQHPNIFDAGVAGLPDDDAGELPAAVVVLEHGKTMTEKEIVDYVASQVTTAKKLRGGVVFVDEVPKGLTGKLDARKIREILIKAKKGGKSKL
How it was run: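 Direct inhibition of firefly luciferase enzyme (10 nM final, 50 mM Tris Acetate) assessed by luminescence within 5 minutes. Percent activity scaled between DMSO and PTC124 positive control, with concentration-effect curves classified by fit quality and response.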

[8] = biological target: Pyruvate kinase PKM (Homo sapiens) (UniProt P14618); experiment: qHTS Assay for Inhibitors of Human Muscle Pyruvate Kinase (AID 958); settings: purified human PKM enzyme activity
Sequence of Pyruvate kinase PKM (Homo sapiens) (P14618 whole entry, looked up): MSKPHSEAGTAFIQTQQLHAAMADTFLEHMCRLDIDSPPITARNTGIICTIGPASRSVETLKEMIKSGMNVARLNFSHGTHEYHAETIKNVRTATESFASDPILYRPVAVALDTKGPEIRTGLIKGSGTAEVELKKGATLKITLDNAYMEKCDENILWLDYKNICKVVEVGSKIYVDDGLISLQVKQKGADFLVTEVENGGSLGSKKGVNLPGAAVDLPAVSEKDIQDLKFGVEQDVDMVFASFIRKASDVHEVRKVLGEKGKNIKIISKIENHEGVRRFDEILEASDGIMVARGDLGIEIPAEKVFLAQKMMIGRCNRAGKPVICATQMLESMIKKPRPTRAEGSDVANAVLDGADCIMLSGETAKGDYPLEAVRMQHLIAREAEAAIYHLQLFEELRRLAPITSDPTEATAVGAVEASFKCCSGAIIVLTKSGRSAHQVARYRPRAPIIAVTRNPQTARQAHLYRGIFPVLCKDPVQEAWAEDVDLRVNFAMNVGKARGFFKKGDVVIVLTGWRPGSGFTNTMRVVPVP
How it was run: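 ATP production by PKM2 detected via luciferase luminescence after 1 h room-temperature reaction (0.1 nM enzyme, PEP at Km 0.5 mM, ADP 0.1 mM, pH 7.2 imidazole buffer). Inhibition scaled to no-enzyme control; activation referenced to 0.3 nM enzyme wells.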

[9] = biological target: Pyruvate kinase (Leishmania mexicana) (UniProt Q27686); experiment: qHTS Validation Assay for Activators of Leishmania Mexicana Pyruvate Kinase (AID 959)
Sequence of Pyruvate kinase (Leishmania mexicana) (Q27686 2-499 E452W): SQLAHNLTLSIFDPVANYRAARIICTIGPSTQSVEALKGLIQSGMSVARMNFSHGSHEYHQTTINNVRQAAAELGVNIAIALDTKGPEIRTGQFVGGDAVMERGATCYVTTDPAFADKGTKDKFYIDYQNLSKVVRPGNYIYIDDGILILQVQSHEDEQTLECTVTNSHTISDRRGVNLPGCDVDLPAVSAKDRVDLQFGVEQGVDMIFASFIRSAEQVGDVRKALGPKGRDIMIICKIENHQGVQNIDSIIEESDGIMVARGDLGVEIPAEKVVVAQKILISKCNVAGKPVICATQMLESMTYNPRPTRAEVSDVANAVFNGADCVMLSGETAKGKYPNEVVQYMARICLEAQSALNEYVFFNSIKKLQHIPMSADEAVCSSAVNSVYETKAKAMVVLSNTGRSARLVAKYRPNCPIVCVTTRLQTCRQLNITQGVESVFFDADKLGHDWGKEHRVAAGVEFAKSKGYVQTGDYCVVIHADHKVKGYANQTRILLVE
How it was run: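 Eight-point qHTS titrations; enzyme 0.2 nM LmPYK (E451W mutant); substrates 0.5 mM PEP, 0.1 mM ADP; 7 mM MgCl2; 1 h room temperature; PKLight luminescence normalized to neutral control.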

[10] = qHTS for Inhibitors of the vitamin D receptor (VDR): Hit Validation using a Texas Red Assay (AID 602201); settings: VDR coregulator binding, Texas Red fluorescence polarization; agonist-bound VDR ligand-binding domain; further: potency means the concentration at half of the fitted maximal effect
Description: The vitamin D receptor (VDR) is a ligand-activated transcription factor and is partially responsible for the regulation of the endocrine system. This includes the transcriptional regulation of genes involved in the production of the parathyroid hormone (PTH) and the regulation of the blood calcium level. High levels of PHT can cause hypercalcemia in the case of primary and tertiary hyperparathyroidism. The VDR-mediated gene regulation, activated by its ligand 1,25-dihydroxyvitamin D3 (1,25-(OH)2D3), is governed by the recruitment of coactivators. Our hypothesis is that small molecules, with the ability to inhibit the interaction between VDR and certain coactivators, are able to selectively modulate VDR-mediated transcription. Our long term objective is the application these VDR-coactivator inhibitors to study the role of VDR-coactivator binding for specific VDR regulated genes. Ultimately, these molecules can be developed into new treatments for hypercalcemic hyperparathyroidism. No small molecule or non-peptide inhibitors are known for the VDR-coactivator interaction.
In a collaboration between the University of Wisconsin, Milwaukee and the NIH Chemical Genomics Center (NCGC) a HTS-compatible enzymatic assay was developed. The assay uses fluorescence polarization as its read-out to measure the inhibition between VDR and coregulator peptide SRC2-3 exerted by small molecules. This assay was used to screen the NIH Molecular Libraries Small Molecule Repository (MLSMR). The HTS assay detects polarization at 665 nm emitted by the Alexa Fluor 647 dye. This validation assay detects polarization of the emission from Texas-Red at 615 nm.
NIH Chemical Genomics Center [NCGC]
NIH Molecular Libraries Probe Centers Network [MLPCN] […]
Four microliter of either 1.5 uM VDR-LBD, […] LG19078, and 7 nM Texas Red (all final concentrations) in columns 1, 2, and 5 to 48 or 7 nM Texas Red in columns 3 and 4 are dispensed into black medium-binding solid bottom Greiner plates. […] It is then read on the Envision for a fluorescent polarization read-out (Ex 595 nm/Em 615 nm)

N#CC(=C(/N)Sc1ccccc1N)/C(C#N)=C(\N)Sc1ccccc1N
Potency [1]: 5.15 µM (active)

CN[C@@H]1[C@H](O)[C@H](O[C@@H]2[C@H](O)[C@@H](O[C@H]3O[C@H]([C@@H](C)NC)CC[C@H]3N)[C@@H](N)C[C@H]2N)OC[C@]1(C)O
growth, % of control [2]: 107%

CC(=O)[C@H]1[C@H](C#N)C[C@H]2[C@@H]3CC=C4C[C@@H](O)CC[C@]4(C)[C@H]3CC[C@@]21C
outcome [3]: inactive | activation [4]: -8.47% (inactive) and 3.7% (inactive) | activation [5]: -1.18% (inactive) and -2.42% (inactive) | outcome [6]: inactive

OCc1cc([C@@H](O)CNCCCCCCOCCCCc2ccccc2)ccc1O
Potency [7]: inactive

Cc1cccc(/C=C\c2ccccc2)n1
Potency [8]: 15.8 µM (active) | Potency [9]: inactive

O=C1c2ccccc2CC[C@H]1CNCCc1ccc(O)cc1
Potency [10]: 25.1 µM (active)
